The source of these data is PubChem BioAssay (Tox21).

Records with an inconclusive call do not appear. A number with no mark means an inactive call. Activity calls are given as the source filed them. The call rests on the fitted dose curve; in most records, active means well fitted cell-killing curve with a large enough effect in the repeat runs; inconclusive means weak or mixed curves, or effect the other way; inactive means no such curve, though single readings can be large or run the other way.
On the % scale 0 is the no-effect control and ±100 the full control effect; potency means the concentration at half of the fitted maximal effect.

This assay in a line: qHTS assay to identify small molecule antagonists of the peroxisome proliferator-activated receptor gamma (PPARg) signaling pathway - cell viability counter screen (AID 743194). Further: nearly all actives have a fitted effect of over 55% in size. The note with it: PPARg-bla HEK293H viability, CellTiter-Glo luminescence, 17 h, co-treated with 50 nM rosiglitazone; series mostly up to 62.6 µM; activity change, negative = cytotoxicity: at the top concentration. From the text: U.S. Tox21 Program National Center for Advancing Translational Sciences [NCATS] NIH Chemical Genomics Center [NCGC] U.S. Environmental Protection Agency [EPA] National Institutes of Environmental Health Sciences [NIEHS] National Toxicology Program [NTP] U.S. Food and Drug Administration [FDA] Tox21 Assay Overview: The peroxisome proliferator-activated receptors (PPARs) are lipid-activated transcription factors of the nuclear receptor superfamily with three distinct subtypes namely PPAR alpha, PPAR delta (also called PPAR beta) and PPAR gamma (PPARg). All these subtypes heterodimerize with Retinoid X receptor (RXR) and these heterodimers regulate transcription of various genes. PPAR-gamma receptor (glitazone receptor) is involved in the regulation of glucose and lipid metabolism. To identify the compounds that activate PPAR-gamma signaling, GeneBLAzer PPAR gamma UAS-bla HEK293H cell line (Invitrogen, Carlsbad, CA, USA) containing a beta-lactamase reporter gene under the control of an Upstream Activator Sequence (UAS) was used to screen the Tox21 compound library. The cytotoxicity of the Tox21 compound library against the PPARg-bla cell line was tested in parallel by measuring the cell viability using CellTiter-Glo assay in the same wells.
Tox21 Assay Protocol Summary: PPARg-bla cells were dispensed at 3000 cells/5uL/well in 1536-well black wall/clear bottom plates using a Multidrop Combi (Thermo Fisher Scientific, Waltham, MA) dispenser. After the assay plates were incubated at 37 C and 5% CO2 for 5 h, 23 nL of compounds dissolved in DMSO, positive controls or DMSO only was transferred to the assay plate by a Pintool station (Kalypsys, San Diego, CA), followed by addition of 1ul Rosiglitazone (50 nM, final concentration in the wells). The assay plates were incubated at 37 C for 17 h, and then 1 uL of LiveBLAzerTM B/G FRET substrate was added using a Bioraptr Flying Reagent Dispenser (FRD) workstation (Beckman Coulter, Indianapolis, IN, USA). The assay plates were incubated at room temperature for 1 h and fluorescence intensity was measured by an Envision plate reader (PerkinElmer, Shelton, CT). For cell viability readout that measures cytotoxicity, 4 ul/well of CellTiter-Glo reagent was added into the assay plates using a Flying Reagent Dispenser. After 30 min incubation at room temperature, the luminescence intensity in the plates was measured using a ViewLux plate reader (PerkinElmer).
(In general: qHTS replaces the single test concentration by a dilution series.)
On to `CCCCC(CC)COC(=O)COc1cc(Cl)c(Cl)cc1Cl` (stereo not given), for which the “activity change, negative = cytotoxicity” value was 14.5%.

Regarding `CCCCCOc1ccc(C2SC(=O)NC2=O)cc1OCC` (stereo not given), the “activity change, negative = cytotoxicity” value is 2.4%.

With `CC(Oc1c(Cl)cccc1Cl)C1=NCCN1` (stereo not given), the “activity change, negative = cytotoxicity” value is -29%.

Regarding `CC(C)=CCC[C@](C)(O)[C@@H]1CC=C(C)CC1`, the “activity change, negative = cytotoxicity” value was 6.86%.

With `O=C1CCCCCCCCCCC(=O)OCCO1`, the “activity change, negative = cytotoxicity” value was -3.86%.

Turning to `CC(=O)Oc1cc(C(C)C)c(OCCN(C)C)cc1C`, the “activity change, negative = cytotoxicity” value was 27%.

With `CCCN(CCC)C(=O)C(CCC(=O)O)NC(=O)c1ccccc1` (stereo not given), the “activity change, negative = cytotoxicity” value was -2.48%.

`O=C1C=CC(=O)O1`: the “activity change, negative = cytotoxicity” value is 22.4% [at 81.1 µM].

As for `CN1[C@@H]2CC[C@H]1CC(OC(=O)c1c[nH]c3ccccc13)C2` (stereo not given in full), the “activity change, negative = cytotoxicity” value was 7.25%.

As to `CCOC(=O)[C@H](CCc1ccccc1)N[C@@H](C)C(=O)N1Cc2cc(OC)c(OC)cc2C[C@H]1C(=O)O`, the “activity change, negative = cytotoxicity” value is -4.65%.

Consider `Nc1ccc(Oc2ccc(N)c(N)c2)cc1`, for which the “activity change, negative = cytotoxicity” value is -13%.

For the compound `O=C(O[C@@H](C(=O)O)[C@@H](OC(=O)c1ccccc1)C(=O)O)c1ccccc1`, the “activity change, negative = cytotoxicity” value was 7.08% [at 81.1 µM].

For `COc1nc(C)nc(NC(=O)NS(=O)(=O)c2ccccc2OCCCl)n1`, the “activity change, negative = cytotoxicity” value is 0.869%.

`CC(C)O`: the “activity change, negative = cytotoxicity” value was 4.41% [at 81.1 µM].

On to `O=C(O)[C@@H]1CSCN1`, for which the “activity change, negative = cytotoxicity” value was -9.22%.

With `CCC/C=C/CO`, the “activity change, negative = cytotoxicity” value was -9.92%.

As to `CC(C)=CCCC(C)CCOC=O` (stereo not given), the Potency is 43.6 µM (active).

Take `CN1CCN(c2c(F)cc3c(=O)c(C(=O)O)cn4c3c2SCC4)CC1`: the “activity change, negative = cytotoxicity” value is -0.38%.

Turning to `CCCCCCCCCC/C=C/C#N`, the “activity change, negative = cytotoxicity” value is 6.52%.

Take `NCCC(O)(P(=O)(O)O)P(=O)(O)O`: the “activity change, negative = cytotoxicity” value is -0.416%.

With `CCCCc1ccc2nc(NC(=O)OC)[nH]c2c1`, the “activity change, negative = cytotoxicity” value is 5.84%.

`Cc1cc(S(=O)(=O)O)c(N)cc1Cl`: the “activity change, negative = cytotoxicity” value was 19% [at 81.1 µM].

In the case of `CC(C)C[C@H](NC(=O)OCC1c2ccccc2-c2ccccc21)C(=O)O`, the “activity change, negative = cytotoxicity” value was 7.03%.

As to `CN(C)CC[C@@H](c1ccc(Cl)cc1)c1ccccn1`, the “activity change, negative = cytotoxicity” value was 7.47%.

With `CCc1nnc(NS(=O)(=O)c2ccc(N)cc2)s1`, the “activity change, negative = cytotoxicity” value is 15.2%.

For `COc1cc(N)c(Cl)cc1C(=O)NC1CCN(Cc2ccccc2)CC1`, the “activity change, negative = cytotoxicity” value is -1.35%.

As for `O=C(O)C(=O)Cc1c[nH]c2ccccc12`, the “activity change, negative = cytotoxicity” value was -19.1%.

`O=Cc1ccc(O)c(O)c1O`: the “activity change, negative = cytotoxicity” value was 4.81%.

Consider `CC(C)NCC(O)COc1ccc(CCOCC2CC2)cc1` (stereo not given), for which the “activity change, negative = cytotoxicity” value is 1.55%.

For `CCCCCCCCOC(=O)CCCCCCCCC(=O)OCCCCCCCC`, the “activity change, negative = cytotoxicity” value is 0.525%.

For `C[C@@H]1CN(c2c(F)c(N)c3c(=O)c(C(=O)O)cn(C4CC4)c3c2F)C[C@H](C)N1`, the “activity change, negative = cytotoxicity” value was 23.8% [at 29.1 µM].

As for `CNCCC(Oc1ccccc1OC)c1ccccc1` (stereo not given), the “activity change, negative = cytotoxicity” value was -29.9%.

Consider `O=C(CC(=O)C(F)(F)F)c1ccccc1`, for which the “activity change, negative = cytotoxicity” value is -5.62% [at 81.1 µM].

Turning to `OCCN1CCN(CCO)CC1`, the “activity change, negative = cytotoxicity” value was 2.71% [at 81.1 µM].

On to `CCN(CC)CCNC(=O)COc1ccc(Cl)cc1`, for which the “activity change, negative = cytotoxicity” value was -6.24%.

As to `COC(=O)/C=C(/C)N`, the “activity change, negative = cytotoxicity” value was 13.8%.

With `O=CCCc1ccccc1`, the “activity change, negative = cytotoxicity” value was 15.7%.

For `O=C(O)c1cccc(Cl)c1Cl`, the “activity change, negative = cytotoxicity” value is -7.84%.

With `Cc1cc2c(s1)Nc1ccccc1N=C2N1CCN(C)CC1`, the “activity change, negative = cytotoxicity” value is 0.352%.

Turning to `CC(=O)O[C@H]1CC[C@@]2(C)C(=CC[C@@H]3[C@@H]2CC[C@]2(C)C(C(C)=O)=CC[C@@H]32)C1`, the “activity change, negative = cytotoxicity” value is 4.37%.
